Assay results from ChEMBL document CHEMBL3988442, “University of Dundee, Small-Polar-MMV Screening Library” (2021).
For some of these results: Entries with a potency or affinity are not part of this list.

Tests used:
Design in all cases: scale not given: direction of the effect not stated beside the values
[1] = biological target: Protein translocase subunit SecA (Escherichia coli (strain K12)) (UniProt P10408); test: Assay to Identify E. coli SecA ATPase Inhibitors; format: functional; conditions: 30 µM
Chain of Protein translocase subunit SecA (Escherichia coli (strain K12)) (P10408 whole entry): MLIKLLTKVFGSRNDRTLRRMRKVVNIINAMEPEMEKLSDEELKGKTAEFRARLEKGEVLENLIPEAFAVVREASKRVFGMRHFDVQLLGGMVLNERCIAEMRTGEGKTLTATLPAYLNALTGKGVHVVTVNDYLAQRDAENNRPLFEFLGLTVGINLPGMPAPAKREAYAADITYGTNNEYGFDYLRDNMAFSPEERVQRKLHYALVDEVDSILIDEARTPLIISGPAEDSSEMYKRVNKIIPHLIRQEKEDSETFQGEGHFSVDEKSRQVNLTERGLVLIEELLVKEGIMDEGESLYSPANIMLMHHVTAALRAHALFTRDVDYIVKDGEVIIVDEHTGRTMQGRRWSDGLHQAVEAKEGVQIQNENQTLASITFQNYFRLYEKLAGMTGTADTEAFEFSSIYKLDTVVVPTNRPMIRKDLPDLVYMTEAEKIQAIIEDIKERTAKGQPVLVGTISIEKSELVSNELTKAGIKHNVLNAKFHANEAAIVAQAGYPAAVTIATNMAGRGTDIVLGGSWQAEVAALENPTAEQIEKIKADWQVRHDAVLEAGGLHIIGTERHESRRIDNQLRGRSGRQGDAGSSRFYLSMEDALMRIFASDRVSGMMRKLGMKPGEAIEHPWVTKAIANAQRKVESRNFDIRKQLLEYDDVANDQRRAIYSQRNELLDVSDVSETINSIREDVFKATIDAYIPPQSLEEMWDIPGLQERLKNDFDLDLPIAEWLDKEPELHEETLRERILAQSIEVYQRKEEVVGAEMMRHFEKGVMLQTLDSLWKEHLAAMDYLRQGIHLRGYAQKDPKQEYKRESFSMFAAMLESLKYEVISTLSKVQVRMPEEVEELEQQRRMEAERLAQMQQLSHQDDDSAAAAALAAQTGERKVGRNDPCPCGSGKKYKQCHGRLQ

[2] = biological target: T1, Ubiquitin-activating enzyme e1, putative (Leishmania donovani (strain BPK282A1)) (UniProt E9BSI1); test: Leishmania donovani Ubiquitin Activating Enzyme (LdE1); format: functional; conditions: 30 µM
T1 sequence (whole entry): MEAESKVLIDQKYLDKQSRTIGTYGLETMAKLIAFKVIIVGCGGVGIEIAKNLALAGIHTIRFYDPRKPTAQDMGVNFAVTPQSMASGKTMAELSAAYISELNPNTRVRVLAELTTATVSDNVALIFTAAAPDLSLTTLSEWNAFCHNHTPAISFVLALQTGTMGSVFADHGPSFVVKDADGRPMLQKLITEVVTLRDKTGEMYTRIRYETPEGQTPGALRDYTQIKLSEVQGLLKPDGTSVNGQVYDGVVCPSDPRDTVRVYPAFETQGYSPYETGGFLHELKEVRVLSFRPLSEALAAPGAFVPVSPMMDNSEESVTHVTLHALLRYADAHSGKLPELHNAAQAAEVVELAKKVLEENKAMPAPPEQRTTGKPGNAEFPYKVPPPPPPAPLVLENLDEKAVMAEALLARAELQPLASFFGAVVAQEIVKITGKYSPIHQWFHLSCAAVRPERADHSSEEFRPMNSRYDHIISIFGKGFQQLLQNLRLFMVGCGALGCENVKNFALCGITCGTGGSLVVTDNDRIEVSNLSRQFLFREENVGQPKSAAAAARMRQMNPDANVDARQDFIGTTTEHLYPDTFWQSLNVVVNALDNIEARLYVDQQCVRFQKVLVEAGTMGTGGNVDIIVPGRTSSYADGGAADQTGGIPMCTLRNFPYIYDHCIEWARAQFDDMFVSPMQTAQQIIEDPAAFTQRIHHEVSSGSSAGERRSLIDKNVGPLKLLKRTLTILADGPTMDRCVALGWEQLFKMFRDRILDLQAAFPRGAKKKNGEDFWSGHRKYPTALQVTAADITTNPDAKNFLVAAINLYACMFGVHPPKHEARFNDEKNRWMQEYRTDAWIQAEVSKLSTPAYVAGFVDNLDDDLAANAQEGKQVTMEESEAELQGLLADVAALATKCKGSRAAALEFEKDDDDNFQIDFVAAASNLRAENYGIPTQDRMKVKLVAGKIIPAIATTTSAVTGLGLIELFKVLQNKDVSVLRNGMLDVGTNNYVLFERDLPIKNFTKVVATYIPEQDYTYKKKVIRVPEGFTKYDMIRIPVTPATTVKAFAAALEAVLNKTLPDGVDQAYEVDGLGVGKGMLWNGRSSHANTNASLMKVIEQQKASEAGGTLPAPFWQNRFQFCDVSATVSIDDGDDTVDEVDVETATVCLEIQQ

[3] = biological target: AMP-activated protein kinase, AMPK (Homo sapiens) (UniProt P54646+O43741+P54619+Q9UGJ0+Q9Y478+Q13131+Q9UGI9); test: AMP-dependent Kinase enzyme assay. An in vitro enzyme assay that detects ADP turnover that is directly proportional to AMPK activity. This uses naive AMPK that is activated during the assay with MK-8722; format: functional; conditions: 30 µM
[4] = biological target: Sialic acid-binding Ig-like lectin 9 (Homo sapiens) (UniProt Q9Y336); test: Hs-Siglec9 ALPHAscreen SOP 20170721; conditions: 10 µM
Chain of Sialic acid-binding Ig-like lectin 9 (Homo sapiens) (Q9Y336 whole entry): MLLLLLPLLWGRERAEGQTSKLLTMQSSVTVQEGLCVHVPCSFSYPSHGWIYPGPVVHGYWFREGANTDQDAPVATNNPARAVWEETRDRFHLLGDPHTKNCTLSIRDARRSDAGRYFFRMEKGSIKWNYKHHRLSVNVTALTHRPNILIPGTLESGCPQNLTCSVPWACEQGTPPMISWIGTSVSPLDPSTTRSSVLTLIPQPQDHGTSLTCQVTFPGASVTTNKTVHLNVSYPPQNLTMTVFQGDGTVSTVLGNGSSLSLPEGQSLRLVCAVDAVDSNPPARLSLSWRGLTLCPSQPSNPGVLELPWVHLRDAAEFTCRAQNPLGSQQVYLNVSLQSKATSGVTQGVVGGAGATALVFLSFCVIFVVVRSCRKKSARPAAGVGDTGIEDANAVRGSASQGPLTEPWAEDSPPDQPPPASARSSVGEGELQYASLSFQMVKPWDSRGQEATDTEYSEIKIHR

Trypanosoma cruzi = test: Trypanosoma cruzi phosphomannomutase and mannose-1-phosphate guanylyltransferase assay; format: functional; conditions: 10 µM
[5] = biological target: T2, Arginase-2, mitochondrial (Homo sapiens) (UniProt P78540); test: in vitro enzyme assay to detect the production of urea directly proportional to the activity of Arginase II; format: functional; conditions: 33.3 µM; note: in the data most compounds retested in dose-response had high values
T2 sequence (whole entry): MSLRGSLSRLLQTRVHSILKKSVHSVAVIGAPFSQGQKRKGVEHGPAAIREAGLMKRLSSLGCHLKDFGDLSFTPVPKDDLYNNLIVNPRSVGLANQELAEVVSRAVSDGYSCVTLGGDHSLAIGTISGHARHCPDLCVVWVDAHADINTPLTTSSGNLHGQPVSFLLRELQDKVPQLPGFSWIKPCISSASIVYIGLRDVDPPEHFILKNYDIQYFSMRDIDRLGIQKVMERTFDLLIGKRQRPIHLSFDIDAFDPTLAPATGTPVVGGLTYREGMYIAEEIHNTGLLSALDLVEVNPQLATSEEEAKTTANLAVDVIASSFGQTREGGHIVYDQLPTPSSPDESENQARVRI

[6] = biological target: T3, Proteasome subunit beta (Trypanosoma cruzi) (UniProt O96673); test: Trypanosoma cruzi proteasome chymotrypsin-like activity (TcProtChymo) assay.; note: in the data most compounds retested in dose-response had high values; format: functional; conditions: 9.37 µM
T3 sequence (whole entry): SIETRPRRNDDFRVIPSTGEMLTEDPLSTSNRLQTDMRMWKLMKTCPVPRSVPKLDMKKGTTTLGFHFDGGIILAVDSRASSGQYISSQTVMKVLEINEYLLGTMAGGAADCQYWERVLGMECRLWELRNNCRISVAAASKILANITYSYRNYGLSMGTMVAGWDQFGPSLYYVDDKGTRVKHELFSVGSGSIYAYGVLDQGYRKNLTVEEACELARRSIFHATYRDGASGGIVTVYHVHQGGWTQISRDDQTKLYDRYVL

Homo sapiens = organism: Homo sapiens; test: To identify inhibition of the IFN signalling (Jak-Stat) pathway via expression of an eGFP reporter gene under the control of an IFN-stimulated response element (ISRE) containing MxA promoter.; format: functional; conditions: 30 µM
[7] = biological target: T4, Tyrosyl-tRNA synthetase, putative (Trypanosoma cruzi (strain CL Brener)) (UniProt Q4DSP6); test: Trypanosoma cruzi tyrosyl tRNA synthetase (TcYRS) _High Tyrosine SOP; format: functional; conditions: 30 µM; note: in the data most compounds retested in dose-response had high values
T4 sequence (whole entry): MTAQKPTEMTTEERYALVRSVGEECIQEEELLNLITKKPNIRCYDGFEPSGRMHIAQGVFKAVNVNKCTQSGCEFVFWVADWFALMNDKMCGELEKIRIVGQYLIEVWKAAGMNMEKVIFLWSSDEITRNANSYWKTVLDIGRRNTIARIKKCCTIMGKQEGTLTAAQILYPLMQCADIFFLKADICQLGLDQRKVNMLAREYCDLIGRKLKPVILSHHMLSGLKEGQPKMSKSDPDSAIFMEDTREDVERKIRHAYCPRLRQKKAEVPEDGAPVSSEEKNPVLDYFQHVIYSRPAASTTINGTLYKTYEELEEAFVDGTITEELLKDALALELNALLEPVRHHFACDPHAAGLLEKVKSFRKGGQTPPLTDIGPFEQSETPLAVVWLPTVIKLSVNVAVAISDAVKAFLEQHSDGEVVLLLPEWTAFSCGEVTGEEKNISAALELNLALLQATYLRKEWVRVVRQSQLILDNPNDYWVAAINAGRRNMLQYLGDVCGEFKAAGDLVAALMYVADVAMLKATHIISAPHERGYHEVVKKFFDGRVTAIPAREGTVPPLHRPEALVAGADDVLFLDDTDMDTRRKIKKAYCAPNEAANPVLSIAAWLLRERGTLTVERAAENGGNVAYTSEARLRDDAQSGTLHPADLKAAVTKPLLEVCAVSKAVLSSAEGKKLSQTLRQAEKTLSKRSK

[8] = biological target: T4, Tyrosyl-tRNA synthetase, putative (Trypanosoma cruzi (strain CL Brener)); test: Trypanosoma cruzi tyrosyl tRNA synthetase (TcYRS) SOP; format: functional; conditions: 30 µM
[9] = biological target: Chromo domain-containing protein 1 (Saccharomyces cerevisiae (strain ATCC 204508 / S288c) (Baker's yeast)) (UniProt P32657); test: ScCHD-1 Enzyme Inhibition Assay; format: functional; conditions: 30 µM; note: in the data most compounds retested in dose-response had high values
Chain of Chromo domain-containing protein 1 (Saccharomyces cerevisiae (strain ATCC 204508 / S288c) (Baker's yeast)) (P32657 whole entry, the tested form may be a part): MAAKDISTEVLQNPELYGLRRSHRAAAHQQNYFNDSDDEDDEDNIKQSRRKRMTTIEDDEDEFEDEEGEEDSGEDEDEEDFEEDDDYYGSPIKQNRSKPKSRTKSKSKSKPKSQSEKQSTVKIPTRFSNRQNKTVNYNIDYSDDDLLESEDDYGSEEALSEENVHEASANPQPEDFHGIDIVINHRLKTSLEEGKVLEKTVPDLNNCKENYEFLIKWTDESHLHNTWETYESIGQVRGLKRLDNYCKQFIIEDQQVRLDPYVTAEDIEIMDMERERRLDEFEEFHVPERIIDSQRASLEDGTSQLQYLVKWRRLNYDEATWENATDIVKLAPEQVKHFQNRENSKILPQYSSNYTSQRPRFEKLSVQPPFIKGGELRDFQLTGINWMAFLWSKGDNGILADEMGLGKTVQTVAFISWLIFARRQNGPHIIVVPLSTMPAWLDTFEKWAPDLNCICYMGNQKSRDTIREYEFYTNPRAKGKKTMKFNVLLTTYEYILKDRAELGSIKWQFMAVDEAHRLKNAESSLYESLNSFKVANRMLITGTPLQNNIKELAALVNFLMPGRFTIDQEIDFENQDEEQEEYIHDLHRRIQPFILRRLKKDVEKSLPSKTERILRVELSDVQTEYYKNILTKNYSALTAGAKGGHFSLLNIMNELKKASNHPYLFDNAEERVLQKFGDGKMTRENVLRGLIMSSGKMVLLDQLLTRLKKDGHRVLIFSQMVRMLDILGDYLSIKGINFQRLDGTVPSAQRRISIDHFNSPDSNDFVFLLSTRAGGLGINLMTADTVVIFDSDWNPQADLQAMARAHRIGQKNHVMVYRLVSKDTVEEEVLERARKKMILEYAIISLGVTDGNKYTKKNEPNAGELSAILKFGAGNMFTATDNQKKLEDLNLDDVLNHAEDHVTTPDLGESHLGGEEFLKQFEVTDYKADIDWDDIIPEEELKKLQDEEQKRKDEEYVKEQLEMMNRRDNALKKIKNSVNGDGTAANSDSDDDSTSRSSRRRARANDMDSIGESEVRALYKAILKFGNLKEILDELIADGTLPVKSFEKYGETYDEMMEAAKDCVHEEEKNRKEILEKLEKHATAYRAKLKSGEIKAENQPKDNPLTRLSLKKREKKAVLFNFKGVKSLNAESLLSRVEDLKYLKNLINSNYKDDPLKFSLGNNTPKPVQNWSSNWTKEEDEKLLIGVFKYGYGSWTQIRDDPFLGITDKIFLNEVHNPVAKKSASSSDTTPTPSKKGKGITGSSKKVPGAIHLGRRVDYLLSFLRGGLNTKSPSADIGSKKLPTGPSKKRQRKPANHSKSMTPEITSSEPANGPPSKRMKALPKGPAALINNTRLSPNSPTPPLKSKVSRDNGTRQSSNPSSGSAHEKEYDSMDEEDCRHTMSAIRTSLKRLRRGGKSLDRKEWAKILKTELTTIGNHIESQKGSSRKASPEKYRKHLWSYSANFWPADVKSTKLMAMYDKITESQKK

SMILES	Percent Effect [1]	Percent Effect [2]	Percent Effect [3]	Percent Effect [4]	Percent Effect (Trypanosoma cruzi)	Percent Effect [5]	Percent Effect [6]	Percent Effect (Homo sapiens)	Percent Effect [7]	Percent Effect [8]	Percent Effect [9]
CC(=O)NCCNC(=O)c1cnc(-c2ccccc2)nc1	-2.95%	2.7%	0.346%	11.7%	-4.59%	4.22%	3.35%	0.496%	6.45%	11.1%	-5.21%
c1cc(CNCc2ccnc(N3CCOCC3)c2)c2c(c1)OCCO2	-3.35%	5.41%	-12.3%	26.3%	8.31%	15.1%	6.27%	15.7%	1.07%	16.1%	-5.85%
CCC(C)N(C)CCNC(=O)NCc1cccc(-n2cncn2)c1 (stereo not given)	-5.23%	5.41%	-2.01%	27.3%	4.59%	0.248%	9.87%	-1.6%	2.15%	6.17%	-12.3%
Cc1[nH]ccc1C(=O)N1CCC(c2nnc(Cn3ccnc3)n2C)CC1	-1.99%	8.22%	-2.31%	4.71%	-4.56%	-4.79%	15.3%	22.3%	6.25%	16.1%	0.967%
CC(C)c1nccn1CCCNC(=O)c1ccc(N(C)C)nc1	-2.99%	8%	-4.43%	14%	3.21%	13.5%	6.97%	13.7%	1.64%	8.64%	-5.17%
COc1ccccc1CC(=O)NS(=O)(=O)c1ccc(C(N)=O)cc1	-0.063%	0%	0.334%	0.784%	-0.374%	9.25%	1.35%	-4.28%	3.88%	-2.44%	-0.229%
CC(C)c1nc2c(n1C)CCN(Cc1nc(-c3cccs3)no1)C2	-5.48%	-5.41%	8.78%	3.18%	1.21%	-1.66%	2.33%	0.809%	6.93%	11%	9.28%
CC(C)OCc1ccc(CNC(=O)CC(F)(F)F)cc1	-5.75%	21.1%	-5.14%	-0.714%	3.83%	0.719%	3.98%	6.56%	8.37%	23.5%	-9.86%
Cc1ccc(F)c(C(=O)N2CCN(S(C)(=O)=O)[C@@H](C)C2)c1	-1.54%	2.74%	5.45%	3.05%	6.86%	-1.82%	8.7%	8.46%	-2.15%	5%	-2.13%
CC(=O)N(Cc1ncc(C(C)C)o1)C1CCN(Cc2ncc[nH]2)C1 (stereo not given)	-1%	10.8%	-3.5%	-1.85%	3.99%	-3.14%	5.21%	6.45%	13.9%	25.6%	-5.05%
COC(=O)c1ccc(N2CCN(CCN3CCOCC3)C(C)C2)cc1 (stereo not given)	-7.58%	15.8%	-5.32%	3.41%	-0.467%	-1.8%	2.96%	-10.7%	7.39%	13.6%	-4.27%
CCc1nccn1C1CCCN(C(=O)c2ccc3[nH]c(=O)[nH]c3c2)C1 (stereo not given)	-10.8%	7.79%	-15.1%	18.9%	8.24%	2.85%	5.41%	14.2%	8.74%	21.9%	-4.1%
CC(C)N1CCCC(CCCc2ccccn2)(C(=O)O)C1 (stereo not given)	-3.09%	6.76%	15.5%	0.499%	-1.98%	-0.696%	12.3%	-2.07%	10.8%	14.3%	4.56%
CCN(CC)C(=O)c1nnn(-c2ccc(C)cc2)c1C1CC1	-2.41%	13.5%	-1.1%	9.18%	6.04%	1.29%	-1.62%	6.05%	0%	18.3%	-3.92%
O=C(c1cccnc1)N1CCCC(c2cc(C(F)F)n3ncnc3n2)C1 (stereo not given)	-4.9%	9.46%	12.9%	2%	-5.53%	0.232%	7.64%	8.61%	0%	6.49%	9.01%
CSc1ccccc1CN1CCn2nc(CNC(C)=O)cc2C1	0.00499%	11%	1.85%	8.13%	2.35%	18.2%	18.6%	15.7%	6.45%	20%	-3.35%
Cc1cnn(CC2CCCN2c2nn3cc(C)nc3s2)c1 (stereo not given)	-7.38%	11.4%	-3.44%	2.81%	-0.103%	-1.07%	7.03%	8.17%	-2.08%	15.2%	-26%
O=C(NCc1cccc(F)c1)N1CCC2(CC(=O)N(c3ccsc3)C2)C1 (stereo not given)	-3.47%	8.11%	-0.642%	-0.223%	1.95%	0.833%	15.1%	-5.74%	9.9%	15.8%	-4.87%
CC(C)(C)c1n[nH]c(C2CN(C(=O)c3cc(C4CC4)on3)CCO2)n1 (stereo not given)	-2.82%	7.89%	1.22%	-5.79%	5.55%	-8.28%	-4.7%	0.97%	1.06%	5.2%	-10.8%
O=C(COCc1nc(-c2ccncc2)no1)NC1CCCCC1	-6.1%	7.79%	1.21%	9.68%	2.46%	0%	7.65%	5.36%	7.53%	13.6%	-2.34%
